Where “and” joins values, the source holds several entries; their conditions need not be identical. Equal entries are not always repeated. About 83,000 compounds went through this panel and 20% of them were active in at least one assay; those are over-represented in the sample as a whole.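 Single-concentration screen, 48 h exposure, 96-well plates. Endpoint: percent growth. Below 10 = active.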 Calls of active or inactive are those of the source.

The test system of one assay is CCRF-CEM leukemia. The assay can be described thus: NCI-60 one-dose screen, 48 h (100 = growth as untreated, 0 = no growth, -100 = all killed). Particulars: 1 µM. As to the method:
Growth inhibition of the CCRF-CEM human tumor cell line is measured as a screen for anti-cancer activity. Cells are grown in 96 well plates and exposed to the test compound for 48 hours. Compounds are tested at a single concentration, which is 10^-5 M for most compounds. The reported endpoint is percent growth (GI% or GIPRCNT), where numbers from 0 - 100% represent growth inhibition, and numbers from -100% - 0 represent cell death. For example, a value of 40 represents 60% growth inhibition. A value of 0 means no net growth occurred over the course of the experiment. A value of -40 indicates 40% of cells at the beginning of the experiment died by the end of the experiment. A value of -100 means all cells are dead at the end of the experiment.
NCI-60 Human Tumor Cell Lines Screen was performed using the standard one-dose NCI protocol, which is described in more detail at https://dtp.cancer.gov/discovery_development/nci-60/default.htm.
Compounds with GIPRCNT values below 10 were considered active. Activity score was based on GIPRCNT using the following formula: […]
Score is 0 for GIPRCNT values of 100 or above, 50 for GIPRCNT values of 0, and 100 for GIPRCNT values of -100.
Consider `CC/C(=C(\c1ccc(O)cc1)c1ccc(OCCNC)cc1)c1ccccc1`, for which the growth was 89.9% (inactive).

Regarding `CC/C(=C(/c1ccc(O)cc1)c1ccc(OCCN(C)C(=O)CCOCCNC(=O)Cc2ccc3c(c2)CN([C@@H]2CCC(=O)NC2=O)C3=O)cc1)c1ccccc1`, the growth is 3.79% (active).

For `CC/C(=C(\c1ccc(O)cc1)c1ccc(OCCN(C)C(=O)CCOCCNC(=O)c2ccc3c(c2)CN([C@@H]2CCC(=O)NC2=O)C3=O)cc1)c1ccccc1`, the growth is 24.5% (inactive).

Regarding `CC/C(=C(/c1ccc(O)cc1)c1ccc(OCCN(C)C(=O)COCCOCCNC(=O)c2ccc3c(c2)CN([C@@H]2CCC(=O)NC2=O)C3=O)cc1)c1ccccc1`, the growth was 9.04% (active).

Still in this assay, the particulars now being: 10 µM.
As for `CC/C(=C(\c1ccc(O)cc1)c1ccc(OCCNC)cc1)c1ccccc1`, the growth was 92.6% (inactive).

For the compound `CC/C(=C(/c1ccc(O)cc1)c1ccc(OCCN(C)C(=O)CCOCCNC(=O)Cc2ccc3c(c2)CN([C@@H]2CCC(=O)NC2=O)C3=O)cc1)c1ccccc1`, the growth is 22.9% (inactive).

`CC/C(=C(\c1ccc(O)cc1)c1ccc(OCCN(C)C(=O)CCOCCNC(=O)c2ccc3c(c2)CN([C@@H]2CCC(=O)NC2=O)C3=O)cc1)c1ccccc1`: the growth is 26.1% (inactive).

For `CC/C(=C(/c1ccc(O)cc1)c1ccc(OCCN(C)C(=O)COCCOCCNC(=O)c2ccc3c(c2)CN([C@@H]2CCC(=O)NC2=O)C3=O)cc1)c1ccccc1`, the growth was 12.9% (inactive).

The assay is the same for the next values; noted with them: 10 µM unless noted.
As for `O=C(Nc1ccc(-c2ccc3c(c2)NC(=O)/C3=C\c2ccc[nH]2)cc1)Nc1ccc(Cl)c(Cl)c1`, the growth is 33.1% (inactive).

On to `Nc1cc(-c2c[nH]c3ccc(Cl)cc23)nc2cc(-c3c[nH]c4ccccc34)nn12`, for which the growth is -16.6% (active).

Take `O=C(CSc1nc2sc3c(c2c(=O)n1-c1ccc(Cl)cc1)CCCC3)N/N=C/C=C/c1ccccc1`: the growth is -33.7% (active).

In the case of `COc1ccc(-n2c(NC(=O)N3CCN(C)CC3)c(C#N)c3ccccc32)cc1`, the growth is 60.5% (inactive).

As for `NC(=O)c1ccc(-c2ccc3ncnc(N4CCc5cc(F)c(Cl)cc54)c3c2)cn1`, the growth is 44.2% (inactive).

In the case of `CC1=C(C(=O)OC(C)C)C(c2ccc(O)cc2)NC(=O)N1` (stereo not given), the growth is 93.9% (inactive).

For the compound `O=C(CCl)Nc1ccc(C(=O)/C=C/c2cc3ccccc3nc2Cl)cc1`, the growth was -23.1% (active) and 5.66% (active).

Take `Cc1nn(-c2ccccc2)c2nc(C)n(C(=O)N/N=C/c3cccc([N+](=O)[O-])c3)c(=O)c12`: the growth was 71.2% (inactive).

Take `O=C(CSc1nc2c(c(=O)[nH]1)CCCC2)Nc1ccccc1C(=O)O`: the growth is 101% (inactive).

As for `CN(C)CCCNC(=S)Nc1ccc(/C=C/c2ccc(Cl)cc2)cc1`, the growth was -16.9% (active).

For `O=C1N/C(=N\c2nccs2)S/C1=C\c1ccc([N+](=O)[O-])cc1`, the growth was -0.568% (active).

Take `O=C(Nc1ccc(F)cc1)Nc1nc2ccc([N+](=O)[O-])cc2s1`: the growth is 11.5% (inactive).

In the case of `O=C1CCC(N2C(=O)c3cccc(NCCOCCOCCOCCC(=O)NCCCC(=O)NC(c4ccc5c(c4)OCO5)c4cc(Cl)c5cccnc5c4O)c3C2=O)C(=O)C1` (stereo not given), the growth was -4.69% (active).

`COc1cc(CNC(=O)C[C@H](C)CCC=C(C)C)ccc1OCc1cn(-c2ccc(Cl)c(Cl)c2)nn1`: the growth was 84.5% (inactive).

Regarding `Cc1cc(C(NC(=O)CCCCCNc2cccc3c2C(=O)N(C2CCC(=O)CC2=O)C3=O)c2cccc(N(C)C)c2)c(O)c2ncccc12` (stereo not given), the growth is -19.4% (active).

`Nc1nn2c(-c3cc4cc(Br)ccc4oc3=O)ccnc2c1N=Nc1ccccc1`: the growth is 94.5% (inactive).

For the compound `O=C(NC(=S)N1CCN(c2ncnc3c2cnn3-c2ccccc2)CC1)c1ccc(F)cc1`, the growth is 63.2% (inactive).

On to `O=C(c1ccc(Cl)cc1)C1[C@H](c2ccccc2Cl)[C@@H](c2ccccc2)NC12C(=O)Nc1ccc(Br)cc12` (stereo not given in full), for which the growth is -13.5% (active).

Consider `CC1=C(C(=O)Nc2ccccc2)C(c2ccc3ccccc3c2)n2c(nc3ccccc32)N1` (stereo not given), for which the growth was 11.1% (inactive).

Take `N#C/C(=C/c1ccc(Cl)cc1)c1nnc(NC(=O)c2ccc(-n3c(=O)[nH]c4ccccc4c3=O)cc2)s1`: the growth was 97.9% (inactive).

Consider `COc1ccc2[nH]c(=O)c(CSc3ccccc3Nc3nccc(-c4ccc5c(c4)OCO5)n3)cc2c1`, for which the growth was 69.8% (inactive).

On to `CS(=O)(=O)Nc1cc(-c2ccc3ncnc(N4CCc5cc(F)c(Cl)cc54)c3c2)cnc1Cl`, for which the growth was 16.7% (inactive).

Consider `O=S(=O)(c1nc(-c2ccc(Br)cc2)oc1-c1ccc(Cl)cc1)N1CCCC(O)C1` (stereo not given), for which the growth was 48.1% (inactive).

Turning to `COC(=O)c1cc(C(=O)C(F)(F)F)n2c3ccccc3c3ccccc3c12`, the growth was 97.6% (inactive).

Take `CCCn1c(NC(=O)c2cccc(C(N)=O)c2)nc2cc(CN3CCCCC3)ccc21`: the growth is 94.7% (inactive).

`CCOC(=O)/C(F)=C/C1CC1CCc1ccc(OCC)cc1` (stereo not given): the growth is 106% (inactive).

In the case of `COC(=O)CSC1=C(C)C(=O)C(OC)=C(OC)C1=O`, the growth was 25% (inactive).

On to `COc1ccc(NC(=O)CSc2nnc(-c3ccc(-c4nc5ccc(Cl)cc5[nH]4)cc3)o2)cc1`, for which the growth was 54.2% (inactive).

As to `COc1c(B(O)O)cc(F)cc1-c1nc2c(F)cc3[nH]ncc3c2c2c1CCCC2`, the growth is -3.23% (active).

`O=C(Nc1nc2ccc([N+](=O)[O-])cc2s1)Nc1ccc(Cl)cc1Cl`: the growth was 42.1% (inactive).

As to `Oc1ccc(Cl)c(Nc2ncnc3c2cnn3CC(Cl)c2ccc(Br)cc2)c1` (stereo not given), the growth was 59.8% (inactive).

As to `O=[N+]([O-])c1cccc(-c2nnc3c(/C=C/c4ccc(F)cc4)nc4ccccc4n23)c1`, the growth is 102% (inactive).

For the origin of these results see PubChem BioAssay (NCI).
